Our source for the growth values is PubChem BioAssay (NCI).

About 83,000 compounds went through this panel and 20% of them were active in at least one assay; those are over-represented in the sample as a whole.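 Each cell line was grown in a 96-well plate and treated with one concentration of compound for 48 hours. Values below 10 were considered active.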 Unmarked numbers belong to inactive results. The source made the active and inactive calls.

This test has as its system OVCAR-4 ovarian. The test can be described thus: NCI-60 one-dose screen, 48 h (100 = growth as untreated, 0 = no growth, -100 = all killed). To be noted: 10 µM unless noted. On the procedure: Growth inhibition of the OVCAR-4 human tumor cell line is measured as a screen for anti-cancer activity. Cells are grown in 96 well plates and exposed to the test compound for 48 hours. Compounds are tested at a single concentration, which is 10^-5 M for most compounds. The reported endpoint is percent growth (GI% or GIPRCNT), where numbers from 0 - 100% represent growth inhibition, and numbers from -100% - 0 represent cell death. For example, a value of 40 represents 60% growth inhibition. A value of 0 means no net growth occurred over the course of the experiment. A value of -40 indicates 40% of cells at the beginning of the experiment died by the end of the experiment. A value of -100 means all cells are dead at the end of the experiment.
NCI-60 Human Tumor Cell Lines Screen was performed using the standard one-dose NCI protocol, which is described in more detail at https://dtp.cancer.gov/discovery_development/nci-60/default.htm.
Compounds with GIPRCNT values below 10 were considered active. Activity score was based on GIPRCNT using the following formula: […]
Score is 0 for GIPRCNT values of 100 or above, 50 for GIPRCNT values of 0, and 100 for GIPRCNT values of -100.
Consider `CCn1cc(C(=O)N/N=C/c2cccc(F)c2)c(=O)c2cc(F)c(N3CCNC(C)C3)c(F)c21` (stereo not given), for which the growth is 23.8%.

As for `CC(=O)N1N=C(c2ccc(Nc3nc(Nc4ccc(F)cc4)nc(Nc4ccc(F)cc4)n3)cc2)CC1c1ccc(N(C)C)cc1` (stereo not given), the growth was 62.2%.

On to `COc1ccc2cc(C(=O)N3CCC([C@@H](C)C(=O)NCc4ccc5c(c4)OCO5)CC3)[nH]c2c1`, for which the growth is 53.3% [50 µM].

As for `O=C1NC(=O)C(c2coc3cc(Br)ccc23)=C1c1c[nH]c2ccccc12`, the growth is 77.5%.

With `Cc1ccc2c(c1)nc(C)n2-c1ncnc2c1CC(C)c1cc(O)ccc1N2C` (stereo not given), the growth was 67.5%.

For `CC(C)NS(=O)(=O)/N=C1\NC(=O)NC1=C(Cl)Cl`, the growth is 106%.

In the case of `Cn1c(=O)[nH]c(=O)c2nc3c(nc21)-c1ccccc1C3=O`, the growth was 102%.

Regarding `O=C(c1cccc(N2CCOCC2)n1)c1c[nH]c2ccccc12`, the growth is 82.3%.

Turning to `C#CCOc1cccc(Nc2ncnc3cc(NC(=O)CCl)ccc23)c1`, the growth is -41% (active).

In the case of `Clc1cccc(C2Cc3cnccc3-c3[nH]c4ccncc4c32)c1` (stereo not given), the growth was 36.2%.

As for `CN(C)/C(N)=N/N=C(\c1ccccc1)c1ccccn1`, the growth is 86.6%.

Consider `CCOC(=O)C1=C(c2ccccc2)N=C2N(c3ccccc3)N=C(C(C)=O)N2C1c1ccc(F)cc1` (stereo not given), for which the growth is 97.9%.

Consider `CC(C)(C)c1ccc(C(=O)N/N=C/c2ccc(O)cc2O)cc1`, for which the growth is 22%.

Regarding `Clc1ccc(Nc2nnc(CNc3ccccc3)c3ccccc23)cc1`, the growth was 19.3%.

`O=CN1N=C(c2cccc(Nc3ccnc4cc(Cl)ccc34)c2)CC1c1ccc(Cl)cc1` (stereo not given): the growth is 57.5%.

As to `COC12C=C/C(=C(/C(=O)OCCSc3ccnn3C)C(=O)CCCCCCCCC3(OC)C=C/C(=C(/C(=O)OCCSc4ccnn4C)C(=O)CCCCCCCC1)O3)O2`, the growth is 20.4%.

`O=C(Nc1ncc(Cc2ccccc2)s1)c1sc2ccccc2c1Cl`: the growth was 68.1%.

For `COc1cc(-c2nccc3[nH]c(-c4cccc5[nH]ccc45)nc23)cc(OC)c1OC`, the growth is 47.5%.

`CCN(CC)C(=O)C1=C(C)NC(=O)NC1c1ccc2c(c1)OCO2` (stereo not given): the growth was 111%.

Take `COCCn1cc(-c2nc(-c3c[nH]c4ncccc34)cs2)c2ccccc21`: the growth was 15.2%.

Consider `Cc1ccc(S(=O)(=O)OCC#CCOS(=O)(=O)c2ccc(C)cc2)cc1`, for which the growth is 73.4%.

Turning to `COc1cc([C@@H](CCO)C[C@H](C)c2ccc3ccccc3c2)cc(OC)c1OC`, the growth was 55.8%.

For the compound `CCN1CCN(CCNc2nccc(-c3c(-c4ccc(F)c(O)c4)nc4occn34)n2)S1(=O)=O`, the growth was 19.8%.

Consider `c1csc(-c2cn3nc(-c4c[nH]c5ccccc45)sc3n2)c1`, for which the growth is 45%.

Consider `COc1c2c(cc3c1C(=O)N[C@@H]1[C@@H](O)[C@@H](O)[C@H](O)C[C@@H]31)OCCO2`, for which the growth is 105%.

Turning to `O=C(O)CC(C(=O)O)/C(=C\c1ccccc1)c1ccccc1` (stereo not given), the growth is 107%.

As to `N=C(N)c1ccc(-c2ccc(-c3ccccc3)o2)o1`, the growth was 63.1%.

Consider `CCN(CC)CCOc1ccc(Nc2ncc3cc(-c4c(Cl)cccc4Cl)c(=O)n(CCOC)c3n2)cc1`, for which the growth is 35.3%.

For the compound `CCN1C2CCC1/C(=C\c1ccccc1)C(=O)/C2=C/c1ccccc1`, the growth was 46.1%.

For the compound `COc1cc2c3c(c4c5ccccc5[nH]c4c2c(OC)c1OC)C(=O)N(CCN1CCCCC1)C3=O`, the growth was 15.7%.

`O=C(/C=C/C12c3ccccc3C(c3ccccc31)C1C(=O)NC(=O)C12)c1ccc(I)cc1` (stereo not given): the growth is 84.8%.

Turning to `O=c1oc2c(cc1-c1ccccc1)c(=O)[nH]c1ccccc12`, the growth was 99.6%.

As for `CC1=C2[C@@H](CC1)[C@]1(C)O[C@@](C3CCNCC3)(C[C@H]1OC(=O)CO)[C@H]2OC(=O)/C=C/c1ccccc1`, the growth was 82.9%.

Take `O=C(NCCCCCCNC(=O)OCc1ccc2c(Cl)cc(Cl)c(O)c2n1)OCc1ccc2c(Cl)cc(Cl)c(O)c2n1`: the growth is -56.9% (active).

In the case of `C=CCN=c1sc(-c2ccc3ccccc3c2)cn1NC(=O)c1cc2ccc1CCc1ccc(cc1)CC2`, the growth is 33.5%.

On to `COc1ccc(/C=C(/C(=O)N2CCNCC2)c2cc(OC)c(OC)c(OC)c2)cc1O`, for which the growth is 78.7%.

Turning to `O=C(NCCCCO)c1cncnc1Nc1ccc2c(ccn2Cc2cccc(F)c2)c1`, the growth was 100%.

With `COc1cc(/C=C/C(=O)N2CCN(C(=O)c3cc(OC)c(OC)c(OC)c3)CC2)ccc1OCCCOc1cc2c(cc1OC)C(=O)N1CCC[C@H]1C=N2`, the growth is 16%.

For the compound `O=C(/C=C/c1cccc(Oc2ccccc2)c1)c1ccc(Nc2nc(Nc3ccc(F)cc3)nc(Nc3ccc(Cl)cc3)n2)cc1`, the growth was 97.9%.

With `COc1cc2ncnc(Nc3ccc(F)c(Cl)c3)c2cc1OCC(=O)N1CCOCC1`, the growth is 82.7%.
